Among all 360,000 compounds or so, about 7,500 (2.1%) were called active. About 20% were inconclusive and are not listed. Calls come from the whole dose curve; as a rule, active = well fitted inhibition curve with a large enough effect; inconclusive = small, poorly fitted or top-dose-only effect, or effect the other way; inactive = flat fitted curve, though single readings scatter. For the sample, actives were picked, then their nearest neighbours and some compounds at random.
test: Nrf2 qHTS screen for inhibitors; details: A549 ARE-Fluc reporter, luciferase luminescence, 18-24 h; series mostly up to 46 µM; activity change, negative = inhibition: at the top concentration; note: nearly all actives have a fitted effect of over 60% in size
Outline: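 A549 ARE_Fluc cells, 5000/well, 5% FBS OPTI-MEM; compounds in dose-response, 18-24 h at 37 °C/5% CO2; CellTiter-Fluor viability read (Ex 405/Em 525), then BugLite luciferase luminescence = Nrf2 activity.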
% is set by controls: 0 for no effect and ±100 for the full control effect; potency is the fitted concentration of half-maximal effect.

Activity change, negative = inhibition, inactive:
CN(C)C(CNC(=O)c1cc2ccccc2o1)c1ccccc1 (centres undefined) 9.12%
CC(=O)NCc1ccc(-c2csc(NC(=O)CCCc3nc4ccccc4c(=O)[nH]3)n2)cc1 4.73%
Cc1cc(=O)n2[nH]c(-c3cccc(Cl)c3)cc2n1 7.12%
O=C(NCc1ccc(F)cc1)c1ccc(Cn2c(SCc3ccc(F)cc3)nc3cccnc32)cc1 10.8%
NC(=O)C1CCN(C(=O)c2cc(S(=O)(=O)N3CCN(c4ccccc4)CC3)ccc2Cl)CC1 -14.7%
Cc1ccc(NC(=O)CN2C(=O)CC(C)Sc3ccccc32)c(C)c1 (centres undefined) -11.2%
CCCCCCCCNS(=O)(=O)CCNC1CCCCC1 17.5%
Cc1cc(=O)[nH]c(SCc2cccc(F)c2)n1 9.11%
COc1ccc(C(=O)NCc2ccc(Cl)cc2)cc1S(=O)(=O)N1CCCC1 -19.1%
O=[S+]([O-])(c1ccc2c(c1)OCCO2)N1CCN([S+](=O)([O-])c2c(Cl)cc(Cl)cc2Br)CC1 4.14%
O=[S+]([O-])(c1ccc(OC(F)(F)F)cc1)N1CCN([S+](=O)([O-])c2ccc3c(c2)OCCO3)CC1 16.6%
Cc1ccc(Nc2c(-c3ccc(Cl)cc3)nc3sccn23)c(C)c1 11.2%
O=S(=O)(c1ccccc1)N1CCc2ccccc21 -4.14%
COc1cccc(/C=N\NC(=O)C2=NNC(=O)C2C)c1O (centres undefined) -3.51%
Cc1ccc(CSc2nc3[nH]ncc3c(=O)[nH]2)cc1 2.03%
COc1cccc(CN2CCc3nc(SCC(=O)Nc4ccccc4)[nH]c(=O)c3C2)c1 -1.53%
O=[N+]([O-])c1cc(Br)c(O)c(/C=N/Nc2nc3ccccc3s2)c1 14.3%
COc1cc(/C=N/Nc2nc3ccccc3s2)ccc1O -1.56%
CCC(C(=O)Nc1cc(OC)ccc1OC)n1c(=O)c(C(F)(F)F)nc2ccccc21 (centres undefined) -29.5%
CSCCC(NC(=O)c1ccccc1)C(=O)N1CCN(Cc2ccc(Cl)cc2)CC1 (centres undefined) -24.3%
CCCCN(C(=O)c1cccc(N2C(=O)c3ccccc3C2=O)c1)c1c(N)n(CCCC)c(=O)[nH]c1=O 19.8%
N#Cc1ccc(OC2=NS(=O)(=O)c3ccccc32)cc1 0%
COc1ccc(/C=N/NS(=O)(=O)c2ccc(NC(C)=O)cc2)cc1 -2.95%
COc1ccc(S(=O)(=O)N/N=C\c2ccc(OC)c(COc3ccc(C)cc3[N+](=O)[O-])c2)cc1 -12.6%
CCOc1ccc(C(=O)c2cn(Cc3ccc(F)cc3)c3ccc(F)cc3c2=O)cc1 -26.7%
Cc1ccc(Nc2c(-c3ccc(N(C)C)cc3)nc3nc[nH]n23)cc1 27.1%
CN(C)c1ccc(C2N(C)C(=O)c3ccccc3N2C)cc1 (centres undefined) -2.93%
O=C(Nc1c(C(=O)N2CCN(c3ccc(F)cc3)CC2)oc2ccccc12)c1ccco1 -36.8%
CCOC(=O)C1CCCN(C(=O)C2CCN(S(=O)(=O)c3ccc(Cl)c(C(F)(F)F)c3)CC2)C1 (centres undefined) -7.11%
CCCCNC(=O)CSc1nc2ccc(NC(=O)CSc3nnc(COc4ccccc4C)n3C)cc2s1 -7.65%
CCC(=O)Nc1ccc2nc(SCC(=O)N3CCc4ccccc43)sc2c1 8.17%
CCOC(=O)c1ccc(NC(=O)C2CC(=O)N(c3ccc(C(C)C)cc3)C2)cc1 (centres undefined) -5.85%
O=C(Nc1ccc(S(=O)(=O)N2CCCCCC2)cc1)c1c(F)cccc1F -17.6%
O=C(Nc1ccncc1)Nc1ccc(F)cc1 22.6%
Cc1ccc(C)c(N2CCN(CCCNC(=O)Nc3ccc(Cl)cc3)CC2)c1 10.3%
CCOc1ccc(NC(=O)CCC(=O)N2CC(C)Oc3ccc(C)cc32)cc1 (centres undefined) 1.09%
CN(C)C(=O)c1coc2nc3ccccc3nc12 0.918%
O=c1[nH]c(=O)c2nc3ccccc3nc2[nH]1 10.6%
COc1cc(Cl)ccc1Nc1ncc(C(=O)N2CCN(c3ccccc3OC)CC2)c2ccccc12 1.91% [at 9.27 µM]
CCOC(=O)C1CCN(C(=O)CN2C(=O)NC(C)(c3ccc4cc(OC)ccc4c3)C2=O)CC1 (centres undefined) -3.88%

Potency, active:
CN(C)c1nc(N)nc(CSc2nnnn2-c2cccc3ccccc23)n1 6.51 µM
OC(CN=c1sc2ccccc2n1CC(O)COc1ccccc1)COc1ccccc1 (centres undefined) 23.1 µM
CCC(=O)Nc1c(S(=O)(=O)c2ccccc2)c2nc3ccccc3nc2n1Cc1ccccc1 14.6 µM
CCCCCCCCn1c2c(c(=N)c3c1CCC3)CCCC2 9.2 µM
CCN1CCC2(CC1)N=C(c1ccc(F)cc1)C(=S)N2C(=O)c1ccc(C)cc1 16.4 µM
O=C(N/N=C/c1ccccn1)c1cccc(NC(=O)c2ccc(Cl)cc2)c1 23.1 µM
O=C(c1ccc(Cl)c(S(=O)(=O)N2CCCCCC2)c1)N1CCN(c2ccc(O)cc2)CC1 23.1 µM
N#Cc1ccc(C(=O)Nc2nc(-c3cccs3)c(C(=O)C(F)(F)F)s2)cc1 5.17 µM
Cc1ccc(S(=O)(=O)N2C[C@@H]3CCCC[C@@H]3[C@@H](C)[C@H]2c2cn(Cc3ccccc3)c3ccc(F)cc23)cc1 2.91 µM
